Bioassay records from PubChem.
FLuc inh: blocks Photinus pyralis firefly luciferase activity; P08659; purified firefly luciferase, luminescence, 8 min; Potency, µM (series often up to 57.1 µM), actives largely listed as inhibitors; 72,000 tested, 2.2% active; also: nearly all actives have a fitted effect of over 40% in size
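Here, luciferase activity is measured as luminescence following an 8 min room-temperature reaction at 10 uM ATP, pH 7.2. Every library sample is titrated.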
IkB signaling: IkB pathway inhibition in ABC-DLBCL cells. ABC-DLBCL IkBa-CBG/CBR dual luciferase ratio, 4 h; response scale: scaled: untreated 0%, proteasome inhibitor 100%. Potency, µM (series often up to 57.1 µM). 110,000 tested, 0.04% active; active = well fitted curve in the direction sought with a large enough effect in the signal ratio, not every such curve was filed as active; inconclusive = small, poorly fitted or top-dose-only effect, or a change in a side signal; the % refers to the signal ratio;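 also: the direction sought is a rising ratio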
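Curves were fitted separately to fusion (green), unfused (red) and ratio luminescence, then classed by r2, magnitude and activity. Cells: OCI-Ly3, 4 h compound plus doxycycline at 37C; 10 uM MG-132 defined full response.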
IMPase inh: membrane-permeable compound that blocks inositol monophosphatase; 120,000 tested, under 10 active; AID 901; CHO-M1 cells, IP1 accumulation, HTRF TR-FRET ratio; inhibition (IP1 accumulation), % at 46.1 µM; active = well fitted curve in the direction sought with a large enough effect in the signal ratio, not every such curve was filed as active; inconclusive = small, poorly fitted or top-dose-only effect, or a change in a side signal; inactive = no such curve, though single readings can be large or run the other way; the % refers to the signal ratio;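 also: cells stimulated with carbachol in lithium chloride buffer; higher means more IMPase inhibition seen as more IP1 and lower FRET ratio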
Target sequence (P97697 whole entry, looked up): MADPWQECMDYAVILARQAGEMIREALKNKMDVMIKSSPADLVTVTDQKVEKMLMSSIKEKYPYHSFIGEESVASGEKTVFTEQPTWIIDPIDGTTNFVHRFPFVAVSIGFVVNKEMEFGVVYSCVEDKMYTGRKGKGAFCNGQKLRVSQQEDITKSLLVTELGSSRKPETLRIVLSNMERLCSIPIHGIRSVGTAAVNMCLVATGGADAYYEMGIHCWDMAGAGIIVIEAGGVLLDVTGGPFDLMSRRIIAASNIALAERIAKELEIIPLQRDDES
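Measured: the HTRF emission ratio (665/620 nm) plus the 620 nm donor channel, each fitted to the Hill equation to give AC50. Cells were CHO-M1 given compounds up to 46 uM and a 30 min carbachol stimulation at 37C.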
p53ts 32C kill: kills p53ts cells at the permissive temperature; H1299-p53A138V at 32C, ATP luminescence viability, 24 h; Potency, µM (titrated, usually from 46.1 µM), hits mostly cytotoxic; 130,000 tested, 0.93% active; AID 924; also: nearly all actives have a fitted effect of over 55% in size
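ATP-content luminescence (ATPlite) read-out after 24 h compound exposure at 32C in H1299-p53A138V cells (600/well). Tested up to 46 uM. Normalized to DMSO (0%) and 100 uM tamoxifen (100% killing); Hill-fit AC50.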
p53ts 39C tox: p53ts cell cytotoxicity, nonpermissive temperature | AID 902 | Potency, µM (top dose mostly 46.1 µM), usual class: cytotoxic | H1299-p53A138V viability at 39C, ATP luminescence, 24 h | 130,000 tested, 1.5% active; also: nearly all actives have a fitted effect of over 55% in size
Imprint erasure: inducers of genomic imprint erasure in mouse ES cells; 110,000 tested, 0.02% active; AID 1948; Potency, µM (doses to about 60.7 µM), actives largely listed as activators; mouse ES Peg3-LacZ reporter, beta-gal luminescence, 40 h
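Readout: BetaGlo luminescence (5 min, room temp) for LacZ from the normally silent maternal Peg3 allele in female Peg3LacZ-Neo ES cells. Cells 300/well, 40 h, 37C, 5% CO2. Data normalized per plate to negative controls.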
Numbers stand for hits; - = inactive; ? = inconclusive; . = not tested or not shown; [ ] = dose if it differs, or a comment. Shown is part of a subset that was picked to be rich in hits. Unless noted, calls follow the shape of the dose curve; as a rule, active = well fitted curve in the direction sought with a large enough effect; inconclusive = small, poorly fitted or top-dose-only effect, or another doubt; inactive = no such curve, though single readings can be large; an effect the other way counts as inactive or inconclusive.

SMILES	FLuc inh	IkB signaling	IMPase inh	p53ts 32C kill	p53ts 39C tox	Imprint erasure
CCOC(=O)c1ccc(NC(=O)c2ccc(C)c(S(=O)(=O)N3CCOCC3)c2)cc1	-	?	-	16µM	?	-
Cc1ccc2nc(-c3cccnc3)oc2c1	25µM	-	-	?	?	-
O=C(Nc1ccccc1)N1CCC(c2ccccc2)C1 (stereo unspecified)	15.8µM	?	-	?	?	-
O=C(Nc1ccncc1)C1COc2ccccc2O1 (stereo unspecified)	-	-	-	-	-	-
CCOC(=O)c1[nH]c2ccc(OC)cc2c1NC(=S)N1CCN(c2cccc(C)c2C)CC1	.	.	-	11.2µM	?	.
Cn1c(SCc2nc3ccccc3c(=O)[nH]2)nnc1-c1ccco1	-	-	-	-	-	-
CN(Cc1ccccc1)C(=O)CSc1c2c(nc3ccc(Cl)cc13)CCCC2	.	?	.	22.4µM	?	-[10.9 µM]
CC(=O)Nc1cc(-c2ccccc2)nn1Cc1cccc(Cl)c1	.	?	.	-	-	-[10.9 µM]
O=S(=O)(NCCc1csc2nc(-c3ccccc3)nn12)c1cc(F)ccc1F	.	?	.	-	-	-[10.9 µM]
Cc1cc(C)c2nc(N(Cc3cccnc3)C(=O)CCS(=O)(=O)c3ccccc3)sc2c1	.	-	.	-	-	-[10.9 µM]
O=C(CS(=O)(=O)c1cccc2nsnc12)Nc1ccc(F)cc1F	.	?	.	-	-	-[10.9 µM]
CCOC(=O)c1sc(Nc2ccccc2)nc1C	.	.	-	.	.	.
COc1ccc(N(Cc2ccccc2)C(=O)c2nc(S(C)(=O)=O)ncc2Cl)cc1	.	?	.	7.9µM	4µM	-[10.9 µM]
Cc1ccc(C)c(OCc2nc(-c3cccnc3)no2)c1	.	.	?	-	-	.
Cc1cc(C)n(-c2ccc(C(=O)Nc3ccccn3)cc2)n1	13µM	?	-	13µM	10µM	-
CCN(CC)C(=O)c1sc2nc(-c3ccc(OC)cc3)cn2c1C	12.6µM	-	-	?	?	-
C=CCc1ccccc1OCCSc1nc(-c2ccc(C(C)(C)C)cc2)nc2cc(=O)[nH]n12	.	-	.	?	10µM	-[10.9 µM]
Cc1ccc(C)c(Cn2nnc(C(=O)NCc3ccc(Cl)cc3Cl)c2N)c1	.	-	.	-	12.6µM	-[10.9 µM]
COc1ccccc1OCCSc1nc(-c2ccc(C(C)(C)C)cc2)nc2cc(=O)[nH]n12	.	?	.	-	-	-[10.9 µM]
CCCN(CCC)C(=O)CSc1c2c(nc3ccc(Cl)cc13)CCCC2	.	?	.	20µM	?	-[10.9 µM]
COC(=O)CC[C@@H](C)[C@@H]1CC[C@@H]2[C@@H]3CC[C@H]4C[C@@H](O)CC[C@@]4(C)[C@@H]3CC[C@]21C	-[11.4 µM]	-[11.4 µM]	.	-[9.22 µM]	-[9.22 µM]	-[10.9 µM]
CO[C@@H]1COC(=O)[C@H]2CCCN2C(=O)[C@@H](C)COC(=O)[C@H](COCc2ccccc2)NC(=O)C/C=C\[C@H]1C	-[11.4 µM]	.	.	-[9.22 µM]	-[9.22 µM]	.
Cc1ccc2nc(-c3ccc(NC(=O)c4ccco4)cc3)[nH]c2c1	5µM	-	-	-	-	-
Cc1nnc(SCCn2c(N3CCC(C)CC3)nc3c2c(=O)n(C)c(=O)n3C)s1	-	-	.	-	-	-
O=C(COc1ccc2c(c1)CCC2)N1CCc2ccccc21	25.1µM	?	-	12.6µM	?	-
SMILES	FLuc inh	IkB signaling	IMPase inh	p53ts 32C kill	p53ts 39C tox	Imprint erasure
CC(C)CC(=O)Nc1c(C(=O)N2CCN(c3ccccc3)CC2)oc2ccccc12	.	?	.	-	-	-[10.9 µM]
CCOc1ccccc1-n1c(SCC(=O)Nc2ccc(CC)cc2)nc2n[nH]c(C)c2c1=N	.	.	-	.	.	.
O=C(Nc1cccc(NC(=O)c2ccco2)c1)c1ccc2c(c1)OCO2	-	-	-	-	-	-
Cc1ccc(Nc2cccccc2=O)cc1	25µM	-	-	-	-	-
Cc1cc(C)n(-c2ccc(C(=O)Nc3nnc(C)s3)cc2)n1	.	.	-	.	.	.
COc1cc(OC)c2cc(-c3ccncc3)cnc2c1	-	-	-	-	-	-
CCCn1c(C)cc(C(=O)CN2C(=O)c3ccccc3C2=O)c1C	16µM	-	.	-	-	-
CCC(=O)Nc1cccc(NC(=O)COc2ccc(OC)cc2)c1	20µM	-	-	-	-	-
COc1ccc(NS(=O)(=O)c2ccc(I)cc2)cc1N1CCN(C)CC1	-	-	-	-	-	-
COc1ccc(CNC(=O)c2nc(S(=O)(=O)Cc3ccccc3)ncc2Cl)cc1	.	?	.	20µM	5µM	-[10.9 µM]
CCOC(=O)c1sc(NC(=O)COC(=O)CNC(=O)C2CCCCC2)c(C(=O)OCC)c1C	.	.	-	?	3.16µM	.
CC1=C(C(=O)O)N2C(=O)C(NC(=O)C(N)c3ccccc3)C2SC1 (stereo unspecified)	.	.	.	.	.	-
CCN1C(=O)[C@H]2[C@H]3[C@H](O)[C@H](O)C/C(=N/OC/C=C(\C)CCC=C(C)C)[C@H]3CC[C@@H]2C1=O	-[11.4 µM]	.	.	-[9.22 µM]	-[9.22 µM]	.
Cc1ccc(NC(=O)Nc2ccc(F)cc2)nc1	-	?	-	-	-	-
Cc1ccnc(Nc2nc3ccccc3o2)n1	6.3µM	?	-	5µM	7.9µM	-
CCCCN(CC)CCNS(=O)(=O)c1cccc2cccnc12	-	-	.	-	-	-
CCCS(=O)(=O)c1ncc(Cl)c(C(=O)Nc2c(C(=O)Nc3ccccc3)oc3ccccc23)n1	.	?	.	?	6.3µM	-[10.9 µM]
CC1CCCN(CCCNC(=O)c2ccc3c(c2)N(Cc2ccc(Cl)cc2)C(=O)c2ccccc2S3(=O)=O)C1 (stereo unspecified)	.	?	.	?	10µM	-[10.9 µM]
Cn1ccnc1SCc1cn2cc(Br)ccc2n1	16µM	-	-	?	?	-
CN(C)c1ccc(NC(=O)c2cccc(N3C(=O)CCC3=O)c2)cc1	12.6µM	-	?	?	?	-
O=C(c1cccs1)N1CCC(c2ccccc2)C1 (stereo unspecified)	12.6µM	?	-	-	-	-
CCCCN(CCCNC(=O)c1cc(Nc2ccc(OC)c(OC)c2)nc2ccccc12)Cc1ccccc1	.	?	.	-	12.6µM	-[10.9 µM]
CC(=O)c1ccc(NC(=O)COC(=O)c2ccccc2N=Nc2ccc(N(C)C)cc2)cc1	.	.	-	-	?	.
CCOc1ccc(-c2[nH]ncc2Oc2cccc(OC)c2)c(O)c1	-	-	?	-	16µM	-
COc1cc(-c2noc(CN3CCN(c4ccccc4)CC3)n2)cc(OC)c1OC	.	-	.	-	25.1µM	-[10.9 µM]
SMILES	FLuc inh	IkB signaling	IMPase inh	p53ts 32C kill	p53ts 39C tox	Imprint erasure
CCCCOC(=O)c1ccc(Nc2nc3ccccc3c3nnc(C)n23)cc1	.	?	.	-	-	-[10.9 µM]
O=C(Nc1cccc(-c2nc3ccccc3[nH]2)c1)c1ccco1	25µM	-	?	-	-	-
Cc1ccccc1Nc1c(-c2cccnc2)nc2cccc(C)n12	.	?	-	-	-	-[10.9 µM]
Cc1ccccc1CNc1ncnc2c1ncn2[C@@H]1O[C@@H](CO)[C@H](O)[C@@H]1O	-	?	-	-	-	.
OC1c2ccccc2-c2nc3ccccc3cc21 (stereo unspecified)	.	.	.	?	10µM	-
C=CC1=C(C)C2=Cc3c(C=C)c(C)c4[n]3[Sn+2][n]3c(c(C)c(CCC(=O)O)c3=CC3=NC(=C4)C(C)=C3CCC(=O)O)=CC1=N2	-	-	-	-	-	-
CCCCCSc1nc2sc3c(c2c(=O)n1-c1ccc(OC)cc1)CCN(C(C)=O)C3	.	?	.	?	12.6µM	-[10.9 µM]
COC(=O)c1c(SCC(=O)Nc2cc(C)cc(C)c2)[nH]c2ccccc2c1=O	.	?	.	?	13µM	-[10.9 µM]
